# Screens as filed in PubChem BioAssay.
# TRPM1 prom inh: inhibitors of MITF-dependent TRPM1 promoter reporter, primary screen, cell-based, SK-MEL-5, single point, luciferase; SK-MEL-5 TRPM1 promoter luciferase, 24 h; inhibition, % at 12.5 µM; actives 0.83% (n = 330,000);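 active = mean inhibition across replicates of 60% or more, whatever share of single replicates reaches that level; inconclusive = some that reach 60%, reason not given; inactive = mean inhibition across replicates below 60%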
# Statin myotox sup: suppressors of statin myotoxicity in C2C12 myotubes, primary screen, cell-based, single point, plate reader; C2C12 myotubes + simvastatin, ATP luminescence, 48 h; scaled: DMSO 0, geranylgeraniol control 100; rescue of ATP level, % at 7.49 µM; actives 0.78% (n = 330,000);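 active = mean ATP rescue above about 67%, or every replicate alone reaching that limit, limit read from the data, passing the limit was not always enough; inconclusive = no clear call, values can overlap the other calls; inactive = mean under the limit and some replicate under it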;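 also: myotubes were challenged with 10 µM simvastatin during compound exposure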
# MITF act: activators of MITF-driven TRPM1 promoter reporter, primary screen, cell-based, SK-MEL-5, luciferase, single point | actives 0.75% (n = 300,000) | activation, % at 12.5 µM | AID 588334, 2011 | SK-MEL-5 TRPM1-promoter luciferase, 24 h; % of positive control, neutral wells = 0;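 active = mean activation of at least 80% with every replicate also reaching 80%; inconclusive = mean reaches 80% but some replicate falls short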;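 also: 0% = neutral control wells and 100% = parthenolide positive control wells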
# LMP1 NFkB inh: EBV LMP1-driven NF-kappaB luciferase reporter inhibitors, primary screen, cell-based, luminescence, single point. LMP1-induced NF-kappaB luciferase reporter cells. inhibition, % at 12.5 µM. actives 0.69% (n = 350,000). AID 504558, 2011; in the data active = inhibition above about 41%; inconclusive = no clear call, values can overlap the other calls;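 also: 0% = neutral control wells and 100% = reference inhibitor control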
# esBAF inh: Bmi1 luciferase reporter increase in mESCs, primary screen, esBAF inhibitor project, mouse ES cells, Bmi1 luciferase knock-in, single point. actives 2% (n = 350,000). 24 h; 100% = twice the neutral-well signal. reporter increase, % at 12.5 µM; in the data active = activation above about 40%; inconclusive = no clear call, values can overlap the other calls;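 also: 0% = median of the plate's neutral control wells and 100% = double that signal; a rise in the Bmi1 reporter signal indicates esBAF inhibition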
# Wnt bcat act: Wnt/beta-catenin pathway activators, primary screen, cell-based, plate reader, single point; Wnt/beta-catenin reporter cell assay, activator; AID 743398, 2014; actives 1.2% (n = 300,000); activation, % at 9.35 µM; in the data active = activation above about 30%, passing the limit was not always enough; inconclusive = no clear call, values can overlap the other calls;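 also: 0% = neutral control wells and 100% = positive control wells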
# Active calls of the source: *; u = inconclusive; x = no result shown. A selection: hits, their analogues and other compounds. The true share with any hit is near 4%.
SMILES,TRPM1 prom inh,Statin myotox sup,MITF act,LMP1 NFkB inh,esBAF inh,Wnt bcat act
Cc1cc(C)c(NC(=O)CS)c(Cl)c1,-1,5,2,-16,-13,1
O=C(COC(=O)Cn1[nH]c(=O)c2ccccc2c1=O)NNC(=O)c1ccccc1,1,-6,1,-3,-1,2
COc1ccc2c(C)c(Cl)c(=O)oc2c1,-3,-1,2,2,-5,x
CC1=NNC(=O)/C1=C\c1cn(-c2ccccc2)nc1-c1ccccc1,95*,x,-95,-56,x,-1
O=C(O)COc1ccccc1O,5,6,x,28,-7,x
O=S(=O)(c1ccc(F)cc1)N1CCN(CC(O)COCc2cccs2)CC1 (stereo not drawn),2,2,x,7,16,0
COc1cc2c(c(O)c1OC)C(=O)C(OC)CCC2 (stereo not drawn),4,89*,-3,0,-5,0
Cc1cc(NC(=O)CSc2cn(CCNC(=O)c3ccccc3)c3ccccc23)no1,-2,-8,2,0,47*,x
Cc1n[nH]c(C)c1C(=O)CC1(O)C(=O)N(CCc2ccccc2)c2ccc(Br)cc21 (stereo not drawn),6,18,-7,1,-4,x
COc1cc(C(=O)Nc2ccc3nc4n(c(=O)c3c2)CCCCC4)cc(OC)c1OC,-7,-30,5,2,4,0
CCn1cc(Br)c(C(=O)Nc2ccc(F)c(Cl)c2)n1,-34,x,x,-12,58*,21
Cn1cc(Cl)cc(C(=O)Nc2ccccc2)c1=O,-45,12,47,-22,u,21
CC(Oc1ccccc1)C(=O)NNS(=O)(=O)c1ccc([N+](=O)[O-])cc1 (stereo not drawn),-2,x,2,1,x,0
COc1ccc(C(=O)Nc2ccc(N3CCCC3)cc2)cc1,-3,5,x,11,6,-2
CCCN(CCC)c1nc(-c2ccccn2)nc2ccccc12,44,-41,-43,37,-27,-11
CCOc1ccc(NC(=O)Cc2ccccc2)c([N+](=O)[O-])c1,5,x,-2,-5,x,x
CC1Cc2ccccc2N1C(=O)C1CCN(S(=O)(=O)Cc2ccccc2)CC1 (stereo not drawn),12,103*,-11,-4,0,-4
O=c1c(-c2ccc3c(c2)OCCO3)coc2cc(OC3OC(CO)C(O)C(O)C3O)ccc12 (stereo not drawn),-87,x,94*,-7,-4,42*
Cc1ccc(-n2ncc(C(=O)N3CCc4ccccc4C3)c2NC(=O)c2ccco2)cc1C,-3,77*,-1,0,-7,0
O=C(Oc1cccc(Oc2ccccc2)c1)N1CCOCC1,-6,13,7,-22,-4,0
CN(C)c1ccc(C(=O)c2ccc(O)cc2O)cc1,-56,x,47,-8,55*,14
COc1cccc(-c2nc3sc4c(c3c(=O)[nH]2)CCCCC4)c1,-111,x,114*,-9,x,x
O=C(O)c1cc(-c2ccc(/C=C3/SC(=S)N(Cc4ccccc4)C3=O)o2)ccc1Cl,-2,-2,2,8,54*,-1
COc1cccc(CC(NC(C)=O)C(=O)NC2CCN(C(=O)NCc3ccccc3)CC2)c1 (stereo not drawn),5,23,-1,0,-5,0
Cc1ccc2nc(N(CCCN(C)C)C(=O)c3ccc(S(=O)(=O)N4CCc5ccccc5C4)cc3)sc2c1,76*,2,-75,-54,-33,2
SMILES,TRPM1 prom inh,Statin myotox sup,MITF act,LMP1 NFkB inh,esBAF inh,Wnt bcat act
O=C1c2ccccc2C(=O)N1CCC#Cc1ccc2cc(CCO)oc(=O)c2c1,-8,8,6,11,4,1
CN1/C(=C/C(=O)c2nc(S(C)(=O)=O)ncc2Cl)C(C)(C)c2ccccc21,106*,x,-104,60*,x,x
CC1CCCN(c2ccc(C(=O)NCc3cccs3)cn2)C1 (stereo not drawn),-71,-15,79,-19,94*,x
COc1ccc(S(=O)(=O)N(C)C[C@H]2OCCCC[C@@H](C)Oc3ccc(NS(=O)(=O)c4ccc(C)cc4)cc3C(=O)N([C@@H](C)CO)C[C@H]2C)cc1,x,22,x,x,0,x
C/C(=N/OCc1ccc(Br)cc1)c1ccccn1,-109,-8,117*,-51,6,18
CN(CC(=O)Nc1ccc(F)cc1)C(=O)CSc1nnc(Cc2ccccc2)o1,13,5,-12,-3,0,63*
O=C(c1ccc(N2C(=O)C3C4CC(C(Br)C4Br)C3C2=O)cc1)N1CCCCC1 (stereo not drawn),x,-1,u,-10,-7,-1
COc1ccc2c(c1)oc(=O)c1ccccc12,x,2,x,-16,41*,10
O=C(O)/C=C/C(=O)Nc1ccccc1C(=O)OCC(=O)c1ccc2c(c1)OCCO2,-15,x,15,4,x,32*
COc1ccc(-c2csc(Nc3cccc(C)n3)n2)cc1C,-73,-4,x,-21,45*,37*
COc1ccccc1C(=O)Nc1sc2c(c1C(N)=O)CCCC2,-27,-31,29,-29,29,1
COC(=O)c1ccc2nc(-c3cccc(Cl)c3)c(Cc3ccsc3)n2c1,x,-5,x,x,55*,15
O=C(Nc1ccc2nc3n(c(=O)c2c1)CCCCC3)c1c(F)ccc([N+](=O)[O-])c1F,97*,204*,-96,80*,-85,-1
Cc1ccc2c(Cl)c(C(=O)Nc3cc(C)on3)sc2c1,-52,6,53,-44,60*,42*
C[C@H]1CN([C@@H](C)CO)S(=O)(=O)c2ccc(C#Cc3ccc(F)cc3)cc2O[C@@H]1CN(C)S(=O)(=O)c1cn(C)cn1,x,74*,x,x,13,x
CN(C)c1ccc(-c2nnn(Cc3ccccc3Br)n2)cc1,-52,10,55,-19,94*,9
Cc1ccc(-c2noc(-c3cccs3)n2)cc1,-13,2,17,-29,-30,25
CSC1=NCCN1S(=O)(=O)c1ccc(C)cc1,-3,x,2,0,x,-4
